JMJD2A Tudor: JMJD2A Tudor domain (human) inhibition; hit rate 4.4% among 390,000; AlphaScreen JMJD2A-Tudor / H3K4me3 peptide binding; Potency, µM (top dose mostly 114 µM), without a hit: top-dose activity change, negative = inhibition, hits mostly inhibitors; note: % is set by controls: 0 for no effect and ±100 for the full control effect; nearly all actives have a fitted effect of over 50% in size
BAZ2B block: inhibitors of human BAZ2B bromodomain; Q9UIF8; AlphaScreen BAZ2B-H3K14Ac peptide displacement; Potency, µM (top dose mostly 114 µM), for the others: at the top dose activity change, negative = inhibition, hits mostly inhibitors; hit rate 4.4% among 360,000; note: % is set by controls: 0 for no effect and ±100 for the full control effect; nearly all actives have a fitted effect of over 60% in size
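In this displacement format the biotinylated H3(5-23) peptide acetylated at Lys14 serves as ligand at 50 nM, with BAZ2B at 50 nM in PBS pH 7.4 containing 0.01% Tween-20. Donor and acceptor beads are 10 ug/mL final.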
HP1b binding inh: inhibitors of HP1-beta chromodomain binding to methylated histone tails; AlphaScreen HP1-beta / biotin-H3K9me3 peptide binding; Potency, µM (top dose mostly 114 µM), for the others: at the top dose activity change, negative = inhibition, usual class: inhibitors; hit rate 0.56% among 390,000; P83916; note: nearly all actives have a fitted effect of over 70% in size
Target sequence (P83916 whole entry, looked up): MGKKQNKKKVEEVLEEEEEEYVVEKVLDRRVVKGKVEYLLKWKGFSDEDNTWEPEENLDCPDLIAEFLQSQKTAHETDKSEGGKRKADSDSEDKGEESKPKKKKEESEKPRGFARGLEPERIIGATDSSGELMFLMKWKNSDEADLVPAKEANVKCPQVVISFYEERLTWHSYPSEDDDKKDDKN
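HP1-beta protein (50 nM final) preincubated 30 min at room temperature with biotinylated H3(1-18)K9me3 peptide (50 nM) in PBS pH 7.4, 0.01% Tween-20, then compound added for 30 min. AlphaScreen streptavidin donor/nickel chelate acceptor beads (10 ug/mL final), 30 min dark, luminescence read.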
GLS inhibitor: inhibitors of human glutaminase (GLS). O94925. GLS enzymatic activity, qHTS titration. Potency, µM (titrated, usually from 45.5 µM), without a hit: at the top dose activity change, negative = inhibition, hits mostly inhibitors. hit rate 0.21% among 410,000. AID 624170; note: % is set by controls: 0 for no effect and ±100 for the full control effect
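Enzyme dispensed in phosphate buffer (45 mM, pH 8.2, 0.02% Tween-20), compounds pinned in, then 1 mM L-glutamine solution and the glutamate oxidase–HRP–Amplex Red mix added; fluorescence read immediately and again after 30 min at room temperature.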
G9a block: G9a (human) methyltransferase inhibition; G9a H3K9 monomethylation, AlphaScreen, 2 h; hit rate 8.8% among 350,000; Q96KQ7; Potency, µM (titrated, usually from 102 µM), without a hit: at the top dose activity, negative = inhibition, most hits filed as inhibitors; note: % is set by controls: 0 for no effect and ±100 for the full control effect; nearly all actives have a fitted effect of over 75% in size
Target sequence (Q96KQ7 913-1193 limits assumed): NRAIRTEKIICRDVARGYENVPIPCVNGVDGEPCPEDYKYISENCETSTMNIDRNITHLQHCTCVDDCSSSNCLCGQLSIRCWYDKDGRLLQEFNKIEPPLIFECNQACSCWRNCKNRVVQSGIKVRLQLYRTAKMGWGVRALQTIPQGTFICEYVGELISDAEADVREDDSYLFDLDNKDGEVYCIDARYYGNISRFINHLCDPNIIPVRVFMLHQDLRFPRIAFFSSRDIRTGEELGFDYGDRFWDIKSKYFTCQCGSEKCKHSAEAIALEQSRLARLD
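Readings reflect AlphaScreen signal from monomethyl-H3K9 antibody detection. HMT at 20 nM; substrate b-H3K9 500 nM; cofactor SAM 20 uM; 2 h RT reaction; compounds tested as titrations in qHTS with 15 min preincubation.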
An asterisk follows results filed as active; ? = inconclusive; / = no result given; ! = repeats disagree; [ ] = dose if it differs, or a comment. Sampled rows, rich in hits. Any-hit rate of the full collection: about 10%. Calls come from the whole dose curve; as a rule, active = well fitted curve in the direction sought with a large enough effect; inconclusive = small, poorly fitted or top-dose-only effect, or another doubt; inactive = no such curve, though single readings can be large; an effect the other way counts as inactive or inconclusive. Potency is the fitted concentration of half-maximal effect.

SMILES	JMJD2A Tudor	BAZ2B block	HP1b binding inh	GLS inhibitor	G9a block
O=C(NCC(c1cccnc1)N1CCc2ccccc2C1)C(=O)Nc1ccc(Cl)cc1 (stereo not given)	-21%	-13%	-4%	1%	-32%[59 µM]
COc1ccc(-c2csc(NCc3ccco3)n2)cc1	79µM*	50µM*	?	19%	40µM*
COCc1nnc(NS(=O)(=O)c2ccc(F)cc2)s1	3%	-8%	39%	-1%	-120%
CC1(C)CC(N2CCCC2)=CC(=[N+]2CCCCC2)C1	-11%	-24%	-14%	-3%	?
CC(=O)c1ccc(C(=O)N(CCCN(C)C)c2nc3c(C)c(C)ccc3s2)cc1	?	?	?	-3%	-38%[59 µM]
Cc1ccc(N2C(=O)CC(Sc3nccc(C)n3)C2=O)cc1 (stereo not given)	-8%	-11%	83%	-5%	?
CCCN(CCC)S(=O)(=O)c1nc2nc(C)cc(C)n2n1	-6%	1%	62%	-5%	/
CCOc1ccc(C(=S)N2CCCC2)c(OCC)c1	-23%	-20%	-21%	19%	10µM*
Cn1c2ccccc2c(=O)c2ccc(C#CC3(O)CCCCC3)cc21	32%	17%	147%	-3%	79µM*
O=C(O)/C=C/C(=O)Nc1ccccc1-c1ccccc1NC(=O)/C=C/C(=O)O	79µM*	-1%	33%	78%	10µM*
CCN(CC)C(=O)COc1coc(CN2CCN(c3ccccc3F)CC2)cc1=O	-6%	-12%	19%	-14%	0%[0.501 µM]
CCSc1nc(N)c(C#N)c(-c2ccccc2Cl)c1C#N	1%	11%	59%	-6%	16µM*
COc1ccc2[nH]c(=O)c(CN(CCN3CCCC3)C(=O)Nc3ccccc3Cl)cc2c1	-23%	-5%	11%	3%	50µM*
O=C(CNC(=O)c1ccc(Cl)cc1Cl)OCC(=O)N1CCN(c2ccccc2)CC1	-6%	-9%	13%	27%	7%[0.501 µM]
O=C(Nc1ccc(F)cc1F)N1CCc2c(sc3c2CCCC3)C1c1ccc(F)cc1 (stereo not given)	-10%	-23%	4%	-5%	-1%[12.7 µM]
c1ccc(-c2nc3ccccc3[nH]2)nc1	?	-7%	22%	-1%	-11%
COc1ccc(N2CCN(C(=O)c3cc4c(-c5ccc(Cl)cc5)nn(C)c4s3)CC2)cc1	?	10µM*	-1%	10%	35µM*
CC(=O)Nc1ccc(C(=O)NC2CCSc3ccccc32)cc1 (stereo not given)	-22%	-10%	26%	0%	14µM*
CC1(C)CC(N2CCN(Cc3ccccc3)CC2)=CC(=[N+]2CCCCC2)C1	18µM*	-20%	71µM*	-13%	?
Oc1ccc(-c2nc3ncccn3c2Nc2ccc3c(c2)OCO3)cc1	?	50µM*	-24%	20%	?
CCOC(=O)/C(=C/C=C1\Sc2ccccc2N1CC)C(C)=O	-33%	-32%	7%	0%	?
CC(=O)N1CCc2cc(S(=O)(=O)NC3CCCc4ccccc43)ccc21 (stereo not given)	-1%	-6%	15%	10%	1%[59 µM]
COc1ccc(S(=O)(=O)NCCSCc2ccco2)cc1OC	-34%	56µM*	8%	-3%	12%[12.7 µM]
Cc1cccc2sc(N(CCCN(C)C)C(=O)CCc3ccccc3)nc12	?	-31%	-5%	-1%	?
CCn1c(CC(=O)Nc2ccccc2F)nnc1SCC(=O)Nc1nnc(C)s1	12%	-15%	19%	-9%	3%
CCOc1ccc(C(=O)NCc2ccco2)cc1	-32%	?	12%	-15%	5%[59 µM]
CCc1ccc(N2CC(C(=O)Nc3nc4ccc(S(C)(=O)=O)cc4s3)CC2=O)cc1 (stereo not given)	-21%	-2%	-33%	-13%	40µM*
CC(C)C1Nc2ccc(C(=O)NCc3ccco3)cc2NC1=O (stereo not given)	0%	-3%	3%	-21%	79µM*
CCOc1ccc(CN2CCNC(=O)C2CC(=O)NC2CCOCC2)cc1 (stereo not given)	-4%	0%	47%	-1%	81%
O=C(c1ccco1)N1CCN(c2ncnc3scc(-c4ccccc4)c23)CC1	-19%	-13%	-15%	2%	15%[59 µM]

Assay outcomes deposited in PubChem by National Center for Advancing Translational Sciences (NCATS).
